Inconclusive results are not listed. Active and inactive are the calls of the source. The calls were made as follows: active = hit-call score of the fitted dose curve at least 0.9, where 1 is the maximum; inconclusive = response in the unintended direction; inactive = score below 0.9.
Target: rat Constitutive Nitric Oxide Synthase (CNOS), Nos1 (gene 24598) (UniProt P29476)
Test: NVS_ENZ_rCNOS: NovaScreen (NVS) Enzymatic Assay for rat Constitutive Nitric Oxide Synthase (CNOS) (AID 2283236)
How it was run: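 Single 25 uM duplicate screen, then concentration series to 50 uM for chemicals meeting threshold. Rat brain membrane-derived CNOS activity detected radiometrically by filtration and scintillation counting, 1 h after compound addition; DMSO as baseline.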

Sequence of rat Constitutive Nitric Oxide Synthase (CNOS), Nos1 (gene 24598) (P29476 whole entry, looked up): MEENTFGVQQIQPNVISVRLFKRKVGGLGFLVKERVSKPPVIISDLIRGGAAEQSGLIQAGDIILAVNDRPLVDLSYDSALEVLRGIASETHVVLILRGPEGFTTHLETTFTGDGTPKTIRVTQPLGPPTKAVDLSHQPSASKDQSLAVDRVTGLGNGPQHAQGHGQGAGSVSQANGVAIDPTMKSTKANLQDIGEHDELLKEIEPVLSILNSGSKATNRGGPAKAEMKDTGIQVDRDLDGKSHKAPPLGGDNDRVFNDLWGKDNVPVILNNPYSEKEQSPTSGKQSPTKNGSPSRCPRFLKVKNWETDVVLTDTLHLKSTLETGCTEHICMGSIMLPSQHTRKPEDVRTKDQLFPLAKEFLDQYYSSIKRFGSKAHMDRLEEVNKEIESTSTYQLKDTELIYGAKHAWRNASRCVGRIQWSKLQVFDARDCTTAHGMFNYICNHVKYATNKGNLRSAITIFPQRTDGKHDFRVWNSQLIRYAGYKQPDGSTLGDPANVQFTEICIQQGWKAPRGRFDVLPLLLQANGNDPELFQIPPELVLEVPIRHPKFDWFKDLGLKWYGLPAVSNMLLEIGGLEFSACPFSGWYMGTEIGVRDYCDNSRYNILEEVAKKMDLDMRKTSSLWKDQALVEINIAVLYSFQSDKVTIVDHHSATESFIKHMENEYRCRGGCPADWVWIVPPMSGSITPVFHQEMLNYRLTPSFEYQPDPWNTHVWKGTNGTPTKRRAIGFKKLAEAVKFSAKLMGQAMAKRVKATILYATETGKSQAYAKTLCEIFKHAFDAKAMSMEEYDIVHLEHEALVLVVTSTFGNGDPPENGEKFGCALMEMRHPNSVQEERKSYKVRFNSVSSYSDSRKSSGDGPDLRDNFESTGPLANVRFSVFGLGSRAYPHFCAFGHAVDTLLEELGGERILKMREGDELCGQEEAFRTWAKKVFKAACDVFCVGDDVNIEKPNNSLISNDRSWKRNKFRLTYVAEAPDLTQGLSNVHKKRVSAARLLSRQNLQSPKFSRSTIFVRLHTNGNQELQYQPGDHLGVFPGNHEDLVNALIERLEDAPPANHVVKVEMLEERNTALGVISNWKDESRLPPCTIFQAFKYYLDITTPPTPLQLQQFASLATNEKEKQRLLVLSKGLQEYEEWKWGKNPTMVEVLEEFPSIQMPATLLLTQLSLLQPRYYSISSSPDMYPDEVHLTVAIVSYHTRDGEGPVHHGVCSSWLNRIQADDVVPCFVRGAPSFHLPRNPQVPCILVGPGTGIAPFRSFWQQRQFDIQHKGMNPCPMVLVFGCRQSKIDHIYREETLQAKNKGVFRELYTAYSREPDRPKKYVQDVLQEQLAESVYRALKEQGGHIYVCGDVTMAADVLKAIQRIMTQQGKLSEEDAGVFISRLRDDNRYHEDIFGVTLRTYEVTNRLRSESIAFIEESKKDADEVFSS

Row | Compound | outcome | AC50
1 | CN1CCN(c2ccccc2/C=C2\SCCN(c3ccc(Cl)c(Cl)c3)C2=O)CC1 | inactive | –
2 | c1ccc2c(c1)ccc1ccccc12 | – | 1.16 µM (active)
3 | CCCOc1sc(C(=O)N2CCC(c3cc(CN)ccc3F)CC2)c(C)c1Br | inactive | –
4 | CC(C)CCCCCCOC(=O)CCCCC(=O)OCCCCCCC(C)C | inactive | –
5 | NC(=O)N1C(=O)C(C(=O)c2cc(Cl)cs2)c2cc(F)c(Cl)cc21 (centres undefined) | inactive | –
6 | CCc1ccc(CCOc2ccc(CC3SC(=O)NC3=O)cc2)nc1 (centres undefined) | – | 4.25 µM (active)

Target: sheep Cyclooxygenase-1 (Cox1), PTGS1 (gene 443551) (UniProt P05979)
Sequence (P05979 whole entry, looked up): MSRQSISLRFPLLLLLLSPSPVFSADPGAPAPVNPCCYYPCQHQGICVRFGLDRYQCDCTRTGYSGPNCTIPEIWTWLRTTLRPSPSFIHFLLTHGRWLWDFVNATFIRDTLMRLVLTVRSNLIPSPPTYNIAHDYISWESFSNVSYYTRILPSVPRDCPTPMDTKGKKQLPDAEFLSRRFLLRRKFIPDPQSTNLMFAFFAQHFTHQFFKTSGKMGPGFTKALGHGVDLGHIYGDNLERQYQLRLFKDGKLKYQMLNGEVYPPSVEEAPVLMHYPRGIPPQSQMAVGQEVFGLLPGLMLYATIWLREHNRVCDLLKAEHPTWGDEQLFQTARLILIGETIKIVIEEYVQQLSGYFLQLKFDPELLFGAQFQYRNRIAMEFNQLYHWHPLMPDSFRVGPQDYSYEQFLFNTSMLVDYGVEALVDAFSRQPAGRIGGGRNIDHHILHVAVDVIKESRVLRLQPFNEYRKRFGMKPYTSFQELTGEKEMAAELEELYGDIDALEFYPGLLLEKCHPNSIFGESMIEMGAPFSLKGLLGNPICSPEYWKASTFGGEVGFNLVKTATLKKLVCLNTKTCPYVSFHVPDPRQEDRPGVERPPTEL
Test: NVS_ENZ_oCOX1: NovaScreen (NVS) Enzymatic Assay for sheep Cyclooxygenase-1 (Cox1) (AID 2283239);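 also: actives reduce cyclooxygenase activity so potencies are for inhibitors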
How it was run: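 COX1 from ovine seminal vesicles, activity read colorimetrically about 0.66 h after dosing. Primary screen in duplicate at 25 uM; actives retested in concentration series; loss of signal fitted versus DMSO.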

Row | Compound | AC50 | outcome
7 | Cc1oc(-c2ccccc2)nc1CCOc1ccc(C[C@H](Nc2ccccc2C(=O)c2ccccc2)C(=O)O)cc1 | 26.5 µM (active) | –
8 | NC(=O)N(O)[C@@H]1C=C[C@H](Oc2cccc(Oc3ccc(F)cc3)c2)C1 | – | inactive
9 | Oc1cccc(O)c1 | 10.4 µM (active) | –
10 | Oc1cc2ccccc2c2ccccc12 | 27.7 µM (active) | –
11 | CCCCCCCCCCCCc1ccccc1S(=O)(=O)O | 9.01 µM (active) | –
12 | N#C[C@@H]1CC(F)(F)CN1C(=O)CNC1CC2CCC(C1)N2c1ncccn1 (some centres undefined) | – | inactive
13 | COc1ccc([N+](=O)[O-])cc1N | 12.2 µM (active) | –

Target: Adenosine receptor A1 (Bos taurus) (UniProt P28190)
Sequence (P28190 whole entry, looked up): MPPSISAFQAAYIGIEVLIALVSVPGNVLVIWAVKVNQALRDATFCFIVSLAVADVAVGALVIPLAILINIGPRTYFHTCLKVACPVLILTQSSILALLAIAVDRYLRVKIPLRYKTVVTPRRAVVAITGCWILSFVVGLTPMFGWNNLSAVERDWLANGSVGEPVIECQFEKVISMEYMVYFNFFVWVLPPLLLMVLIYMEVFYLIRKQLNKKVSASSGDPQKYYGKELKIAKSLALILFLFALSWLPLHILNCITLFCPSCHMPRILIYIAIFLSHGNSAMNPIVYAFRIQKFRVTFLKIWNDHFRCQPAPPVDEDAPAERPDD
Test: NVS_GPCR_bAdoR_NonSelective: NovaScreen (NVS) G Protein-Coupled Receptor Assay for bovine Adenosine Receptor (AdoR), Non-selective Binding (AID 2283244)
How it was run: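 Cell-free binding with membranes from bovine striatum: radioligand displaced by test chemical, read after 1 h by filtration and scintillation. Single-point 25 uM duplicate primary, 50 uM top concentration in follow-up curves, DMSO baseline.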

Row | Compound | outcome | AC50
14 | Nc1cccc2c(N)cccc12 | inactive | –
15 | O=C(O)Cc1cc(I)c(Oc2cc(I)c(O)c(I)c2)c(I)c1 | inactive | –
16 | Cc1cc(CCN2CCN(c3nsc4ccccc34)CC2)cc2c1NC(=O)CC2(C)C | inactive | –
17 | CCN(CC)CCNc1ccc(CNC=O)c2sc3ccc(OC)cc3c(=O)c12 | – | 4.38 µM (active)
18 | CC(C)(C)c1ccc(O)c(C(C)(C)C)c1 | inactive | –
19 | NC(=O)N1C(=O)C(C(=O)c2cc(Cl)cs2)c2cc(F)c(Cl)cc21 (centres undefined) | inactive | –
